The source of these data is the OligoGym collection.
Note: reference of the scale not given here.

One assay addresses FAM151A. Put plainly: pooled miR-30 sensor sort-seq; sequence = guide strand. Conditions: shRNA.
With TACATTGACGTCAGCCTCCAGG, the sensor-assay potency score (higher = more potent) was -0.38. The same measure, in the same setting: next, ATGACCACCACAGACACACAGG: -1.21. The same measure, in the same setting: next, AAAGATGTCATAGTAGACTTGG: 0.264; TTCCTCTGTCAGCTGCCGCAGG: -0.626. Same read-out and setting: next, TAAGATGTCAGCGTTGATCCAT: 0.0658. TTGTGCTCCACTGTGACGGTGG returned a sensor-assay potency score (higher = more potent) of 0.185.

The next assay addresses FAM151B. Described as above. Conditions: shRNA.
With TTAGCTGCATGATACCAGGTGA, the sensor-assay potency score (higher = more potent) was -0.378. Same read-out and setting: the same measure for TTTGCATCTATTACTTTGCTAT: -0.561. Still for that read-out and setting: the same measure for TCTTCTGCTGTAATCTGGCTAT: -0.597; for TTTGATTTCTTTAACAGCCAAA: -1.02.

As for TAATGTAAAGTAAATCTTCAAC, the sensor-assay potency score (higher = more potent) was -0.985.

As to TTGAAATCCAGCTTGATGCCTT, the sensor-assay potency score (higher = more potent) was found to be 0.157.

Regarding TATTTTCACTCCAAGATCCTGG, the sensor-assay potency score (higher = more potent) is -0.051.

TATGAAACCAAAACACAGGAAA: the sensor-assay potency score (higher = more potent) was -1.05. The same measure, in the same setting: the same measure for TACAACTGCCAGACTTTTGAAA: -0.597; for TTTTCCAGTCCAAATAGTCAGG: -1.41; for TATTGCTTTTCATAACTTCAGT: -0.677. Same read-out and setting: the same measure for TAGAGTATTATCACTGTTTGTT: 0.198.
